The record followed here is PubChem BioAssay AID1851 (National Center for Advancing Translational Sciences (NCATS), 2009).

One may read the AC50 as the concentration giving half of the maximal activity seen.

SMILES strings stand for the structures. Among all 16,000 compounds or so, about 5,700 (36%) were called active. Another 24% or so got no clear call; they are omitted. Some of the results follow. Values without a mark were called inactive. Calls come from the whole dose curve; as a rule, active = well fitted curve in the direction sought with a large enough effect; inconclusive = small, poorly fitted or top-dose-only effect, or effect the other way; inactive = no such curve, though single readings can be large or run the other way.
% is set by controls: 0 for no effect and ±100 for the full control effect.

Chain of Cytochrome P450 1A2 (Homo sapiens) (P05177 whole entry, looked up): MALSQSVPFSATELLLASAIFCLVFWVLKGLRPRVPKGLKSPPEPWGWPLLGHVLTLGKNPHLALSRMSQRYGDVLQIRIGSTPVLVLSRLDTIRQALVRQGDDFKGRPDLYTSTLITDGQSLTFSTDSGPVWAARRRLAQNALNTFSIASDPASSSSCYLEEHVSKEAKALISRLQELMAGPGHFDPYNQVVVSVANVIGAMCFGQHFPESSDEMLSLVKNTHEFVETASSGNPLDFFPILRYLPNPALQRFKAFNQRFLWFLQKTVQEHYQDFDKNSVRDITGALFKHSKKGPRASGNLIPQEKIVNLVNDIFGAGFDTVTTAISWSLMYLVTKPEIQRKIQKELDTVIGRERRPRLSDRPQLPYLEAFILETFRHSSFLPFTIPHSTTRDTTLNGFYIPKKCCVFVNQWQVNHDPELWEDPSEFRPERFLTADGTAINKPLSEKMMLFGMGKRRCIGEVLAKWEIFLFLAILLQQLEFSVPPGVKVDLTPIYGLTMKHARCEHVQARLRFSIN

The target of the experiment is Cytochrome P450 1A2 (Homo sapiens) (UniProt P05177). The experiment can be described thus: Cytochrome panel assay with activity outcomes. Conditions: recombinant CYP, pro-luciferin dealkylation, luminescence, p450-cyp1a2; series mostly up to 57.1 µM; activity, negative = inhibition: at the top concentration. The protocol:
The P450 gene superfamily is involved in the metabolism and clearance of xenobiotics. This assay used various human CYP P450 isozymes to measure the dealkylation of various pro-luciferin substrates to luciferin. The luciferin is then measured by luminescence after the addition of a luciferase detection reagent. Pro-luciferin substrate concentration in the assay was equal to its KM for its CYP P450 isozyme. Inhibitors and some substrates limit the production of luciferin, and decrease measured luminescence.
NCGC Assay Protocol Summary:
1, Reagent, 2 uL, Isozyme and Pro-Luciferin
2, Library compounds, 23 nl, 40 uM to 0.24 nM dilution series
3, Controls, 23 nl, Isozyme specific inhibitor
4, Reagent, 2 uL, NADPH regeneration solution
5, Incubation time, 60 min, Isozyme specific temperature
6, Reagent, 4ul, Detection reagent
7, Incubation time, 20 min, Isozyme specific temperature
8, Detection, 1 sec, ViewLux luminescent read
The luciferase-based P450-GloTM Screening Systems were obtained from Promega (Madison, WI) for CYP 1A2 (V9770), CYP 2C9 (V9790), CYP2 C19 (V9880), CYP 2D6 (V9890), and CYP 3A4 Luciferin-PPXE (V9910) and were adapted for 1,536-well microplates and an automated protocol. The control compounds furafylline for 1A2 (F124), sulfaphenazole for CYP 2C9 (S0758), ketoconazole for CYP 2C19 (K1003), quinidine for 2D6 (Q3625), and ketoconazole for 3A4 (K1003) were purchased from Sigma Aldrich (St. Louis, MO). Recombinant P450 enzymes were obtained from baculovirus constructs expressed in insect cells (BD/Gentest).
Medium-binding white solid Kalypsys plates used. Mixtures kept on ice. 1A2: 10 nM 1A2, 100 uM Luc-ME, 100 mM KPO4; 2C9: 10 nM 2C9, 100 uM Luc-H, 25 mM KPO4; 2C19: 5 nM 2C19, 10 uM Luc-H EGE, 50 mM KPO4; 2D6: 5 nM 2D6, 30 uM Luc-ME EGE, 100 mM KPO4; 3A4: 10 nM, 25 uM Luc-PPXE. All amounts are reflected in their final concentration, working concentration is 2x.
NADPH regeneration solution: 1.3 mM NADP+, 3.3 mM glucose-6-phosphate, 3.3 mM MgCl2, 0.4 U/mL glucose-6-phosphate dehydrogenase for all isozymes, 200 mM KPO4 for 3A4. Mixture prepared at RT but kept on ice during automated run.
RT incubation in auxilliary plate hotel for 1A2, 2D6, and 3A4; 37C for 2C9 and 2C19.
Keywords: P450, CYP1A2, CYP2C19, CYP2C9, CYP2D6, CYP3A4, Luciferase, MLSMR, MLSCN, NIH Roadmap, qHTS, NCGC
As for `O=C(C1CC(=O)N(C2CCCC2)C1)N1CCC2(CC1)OCCO2` (stereo not given), the “activity, negative = inhibition” value is 0.726% (inactive).

Turning to `COc1cc(N)c(Cl)cc1C(=O)N[C@@H]1CN2CCC1CC2`, the “activity, negative = inhibition” value is -16.9% (inactive).

With `O=C(Cn1ncc2ccsc2c1=O)N1CCC2(CC1)OCCO2`, the “activity, negative = inhibition” value was -10% (inactive).

For the compound `CC[C@@H](CO)NC(=O)[C@H]1C=C2c3cccc4c3c(cn4C)C[C@H]2N(C)C1`, the AC50 is 15.8 µM (active).

On to `CCCN1CCC[C@H](c2cccc(C#N)c2)C1`, for which the “activity, negative = inhibition” value was -12.2% (inactive).

On to `C=C1C(O)(c2ccccc2)C2CC[N+]1(C)CC2` (stereo not given), for which the “activity, negative = inhibition” value is 8.66% (inactive).

In the case of `C[N+](C)(C)CCCCCCCCCC[N+](C)(C)C`, the activity, negative = inhibition is -7.81% [at 25.6 µM].

Regarding `C[C@@]12CC[C@H](O)C[C@@H]1CC[C@@H]1[C@@H]2CC[C@@]2(C)[C@@H](C3=CC(=O)OC3)[C@H](O)C[C@]12O`, the activity, negative = inhibition is -18.3% [at 11.4 µM].

For `CNCC/C=C\c1cccnc1`, the “activity, negative = inhibition” value was -18.5% (inactive).

Regarding `CN1CCc2cc(O)cc3c2[C@H]1Cc1ccc(O)c(O)c1-3`, the concentration at half-maximal activity (AC50) was 12.6 µM (active).

As for `COc1ccc2[nH]cc(CCN(C)C)c2c1`, the AC50 was 15.8 µM (active).

In the case of `C[C@@]12CC[C@H]3[C@H](CC=C4C[C@@H](O)CC[C@@]43C)[C@@H]1CC[C@@H]2N(CCO)CCO`, the activity, negative = inhibition is -4.6% [at 11.4 µM].

For the compound `Cc1cc(=O)n(-c2ccccc2)n1C`, the “activity, negative = inhibition” value is -12.9% [at 25.6 µM] (inactive).

With `Fc1ccc(CCNCc2ccc(Cl)c(Cl)c2)cc1`, the AC50 was 2.24 µM (active).

`C[C@@]12CC[C@H]3[C@@H](CCC4=CC(=O)CC[C@]43C)[C@H]1CC[C@H]2C(=O)CO`: the “activity, negative = inhibition” value was -5.66% [at 25.6 µM] (inactive).

Take `CCCCCCN=Cc1c(O)n(C)c(=O)n(C)c1=O`: the AC50 was 12.6 µM (active).

Take `O=[N+]([O-])c1ccc(N2CCNCC2)cc1NCC1CCCO1` (stereo not given): the AC50 was 1.41 µM (active).

For `CCOC(=O)C1Cc2c([nH]c3ccccc23)CN1` (stereo not given), the AC50 is 5.01 µM (active).

As to `NNC(=O)c1ccc(O)cc1`, the “activity, negative = inhibition” value was -20.8% (inactive).

On to `CC(C)[C@@H](C)/C=C\[C@@H](C)[C@@H]1CC[C@H]2C3=CC=C4C[C@@H](O)CC[C@]4(C)[C@H]3CC[C@]21C`, for which the activity, negative = inhibition was -8.17% [at 11.4 µM].

`O=C(CNS(=O)(=O)c1cccs1)N1CCC2(CC1)OCCO2`: the “activity, negative = inhibition” value was 2.75% (inactive).

With `NS(=O)(=O)C[C-]1C=C[CH]([Sb-]([Cl])([Cl])([Cl])([Cl])[Cl])C=C1.c1ccncc1` (stereo not given), the “activity, negative = inhibition” value is -15.1% [at 11.4 µM] (inactive).

For the compound `C/C(=N\OC(=O)NC(C)C)c1sc(-c2ccccc2)nc1C`, the AC50 is 2 µM (active).

Consider `Nc1ccncc1`, for which the “activity, negative = inhibition” value was -10.7% (inactive).

Regarding `C/C(=C\C=C/[C@@H](C)C(=O)O)[C@H]1CN[C@H](C(=O)O)[C@@H]1CC(=O)O`, the “activity, negative = inhibition” value was -14.8% (inactive).

With `Nc1ncnc2c1ncn2[C@@H]1O[C@@H](COP(=O)(O)CP(=O)(O)OP(=O)(O)O)[C@H](O)[C@@H]1O`, the “activity, negative = inhibition” value was 2.41% (inactive).

In the case of `O=C(O)[C@H]1[C@H](C(=O)O)[C@H]2CC[C@@H]1O2`, the “activity, negative = inhibition” value was 2.38% (inactive).

For `CC(C)CCC[C@@H](C)[C@@H]1CC[C@@H]2[C@H]3CC[C@H]4C[C@@H](N)CC[C@@]4(C)[C@@H]3CC[C@]21C`, the activity, negative = inhibition is 3.33% [at 11.4 µM].

Turning to `CC(=O)[C@]1(O)CC[C@@H]2[C@H]3C[C@@H](C)C4=CC(=O)CC[C@@]4(C)[C@H]3[C@@H](O)C[C@]21C`, the “activity, negative = inhibition” value is -1.99% [at 2.29 µM] (inactive).

Consider `NCCc1c[nH]c2ccc(OC(=O)C(=O)O)cc12`, for which the concentration at half-maximal activity (AC50) is 2.51 µM (active).

Turning to `Cn1c(O)c(C(=N)COc2ccccc2)c(=O)n(C)c1=O`, the AC50 is 6.31 µM (active).

Turning to `C=C(C)c1ccccc1` (tested in a mixture with another compound), the activity, negative = inhibition is -19.6% [at 2.29 µM].

`Oc1ccc2c3c1O[C@H]1c4[nH]c5ccccc5c4C[C@]4(O)[C@H](C2)N(CC2CC2)CC[C@@]314`: the “activity, negative = inhibition” value was -1.2% (inactive).

In the case of `C[C@@]12CC[C@H](O)C[C@@H]1CC[C@H]1[C@@H]2C[C@@H](O)[C@]2(C)[C@@H](C3=CC(=O)OC3)CC[C@]12O`, the “activity, negative = inhibition” value is -3.8% [at 25.6 µM] (inactive).

For the compound `CC(C)c1nccn1Cc1ccc(Cl)cc1Cl`, the activity, negative = inhibition was -14.7% [at 11.4 µM].

Consider `Cn1ccnc1`, for which the “activity, negative = inhibition” value is 4.4% (inactive).

As to `Cc1cc[c]([Sb]2[O][C@H]([C@H](O)[C@H](O)C(=O)O)[C@@H](CO)[O]2)cc1`, the activity, negative = inhibition was -11.9% [at 11.4 µM].

Take `Cc1ncsc1CCCl`: the AC50 was 31.6 µM (active).

For the compound `NCCCN1CCN(c2ccccc2)CC1`, the activity, negative = inhibition is -15.9% [at 11.4 µM].

Consider `CCCN1CCC[C@@H]2Cc3nc(N)ncc3C[C@H]21`, for which the “activity, negative = inhibition” value is 5.61% (inactive).

Turning to `C[C@]12CC[C@H](O)CC1=CC[C@@H]1[C@H]2CC[C@]2(C)C(=O)CC[C@H]12`, the “activity, negative = inhibition” value was -11.6% (inactive).

In the case of `CCOC(C(=O)OCCCN(CC)CC)(c1ccccc1)c1ccccc1`, the “activity, negative = inhibition” value was -0.835% (inactive).

As to `COC(=O)c1cc2c(cn1)[nH]c1ccccc12`, the AC50 is 0.631 µM (active).

Regarding `Cc1ccc(C2CC(=O)C(C=NCCN3CCN(C(=O)Cc4ccccc4)CC3)=C(O)C2)cc1` (stereo not given), the “activity, negative = inhibition” value is 6.67% (inactive).

On to `C[N+]1([O-])[C@@H]2CC[C@H]1CC(OC(=O)[C@@H](CO)c1ccccc1)C2` (stereo not given in full), for which the “activity, negative = inhibition” value is 0.733% [at 25.6 µM] (inactive).
